# The supplement of paper PMC3334620
# Whole data set: some 33,000 sequences, median “E-score (-0.5 to 0.5)” near -0.054, cut for the highest 2% near 0.39. This excerpt belongs to a sample that is enriched for the highest values.
# Molecular target: Ylr278c (UniProt Q05854)
# Test: PBM E-score (8-mer binding enrichment) (E-score (-0.5 to 0.5)); higher = stronger / more preferred TF binding
# Conditions: protein concentration: 200 nM; construct: GST-DNA-binding domain
# Method: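 Universal 'all 10-mer' protein binding microarrays (Agilent AMADID 015681) probed with GST-tagged S. cerevisiae TFs (full-length or DBD) made by in vitro transcription/translation (PURExpress), about 100-200 nM. Bound TF was detected with fluorescent anti-GST. Each ungapped 8-mer (which stands for itself and its reverse complement) is scored by the PBM enrichment score (E-score), a modified Wilcoxon-Mann-Whitney statistic from -0.5 to +0.5, computed with the Universal PBM Analysis Suite. Scale: above 0.35 generally sequence-specific binding.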
# Sequence of UniProt Q05854 (Q05854 whole entry): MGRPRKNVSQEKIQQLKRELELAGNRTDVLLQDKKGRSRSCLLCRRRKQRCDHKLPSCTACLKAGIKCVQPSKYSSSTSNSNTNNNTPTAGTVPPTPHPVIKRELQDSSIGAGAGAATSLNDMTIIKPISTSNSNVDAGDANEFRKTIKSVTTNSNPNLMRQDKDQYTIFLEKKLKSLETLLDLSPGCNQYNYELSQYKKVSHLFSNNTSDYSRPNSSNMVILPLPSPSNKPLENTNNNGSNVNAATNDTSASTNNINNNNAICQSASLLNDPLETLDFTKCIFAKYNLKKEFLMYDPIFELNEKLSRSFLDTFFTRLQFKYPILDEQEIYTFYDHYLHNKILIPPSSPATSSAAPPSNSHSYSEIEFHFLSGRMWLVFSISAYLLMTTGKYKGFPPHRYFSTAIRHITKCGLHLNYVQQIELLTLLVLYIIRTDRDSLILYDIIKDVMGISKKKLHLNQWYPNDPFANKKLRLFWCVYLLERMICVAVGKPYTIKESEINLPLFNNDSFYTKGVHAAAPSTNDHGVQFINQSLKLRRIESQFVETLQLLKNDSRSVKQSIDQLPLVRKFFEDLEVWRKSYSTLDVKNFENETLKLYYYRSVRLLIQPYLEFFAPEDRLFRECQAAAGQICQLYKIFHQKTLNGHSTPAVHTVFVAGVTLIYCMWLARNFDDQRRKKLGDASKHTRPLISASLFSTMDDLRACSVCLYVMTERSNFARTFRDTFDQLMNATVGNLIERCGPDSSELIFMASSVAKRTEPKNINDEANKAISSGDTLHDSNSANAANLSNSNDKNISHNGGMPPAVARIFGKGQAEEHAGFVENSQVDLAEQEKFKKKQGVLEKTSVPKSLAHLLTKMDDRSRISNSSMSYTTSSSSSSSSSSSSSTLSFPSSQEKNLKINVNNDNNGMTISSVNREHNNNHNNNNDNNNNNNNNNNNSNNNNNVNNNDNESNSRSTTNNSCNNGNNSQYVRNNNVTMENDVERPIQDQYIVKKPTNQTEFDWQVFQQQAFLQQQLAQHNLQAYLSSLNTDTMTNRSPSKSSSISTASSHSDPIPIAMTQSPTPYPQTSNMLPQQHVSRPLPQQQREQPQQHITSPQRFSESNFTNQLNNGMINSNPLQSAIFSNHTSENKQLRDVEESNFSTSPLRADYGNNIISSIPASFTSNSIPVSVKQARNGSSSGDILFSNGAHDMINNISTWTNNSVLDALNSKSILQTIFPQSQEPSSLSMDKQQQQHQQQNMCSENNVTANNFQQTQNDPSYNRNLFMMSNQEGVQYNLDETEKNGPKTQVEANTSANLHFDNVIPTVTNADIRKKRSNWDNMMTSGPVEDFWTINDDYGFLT
row,Sequence,PBM E-score
1,ACACCAAC,-0.126
2,ATCTCGGG,0.278
3,ATTCCGAA,0.456
4,GACCCAGC,-0.272
5,CCGGATTA,0.455
6,GGGACTAA,-0.0466
7,GCCAAACC,0.119
8,TGGACTAA,-0.188
9,AGCGCGTA,-0.109
10,CACCTCCG,0.425
11,GACGCGGC,0.079
12,CCGGATTC,0.405
13,TATCCGGA,0.469
14,GCCGGCGA,0.385
15,TAGCTTAA,-0.198
16,CATGTCCG,0.384
17,CTTCCGCA,0.198
18,GCCTCCAA,-0.134
19,CTTTCGGA,0.451
20,AGTCTCCC,0.102
21,TCCCTTAA,-0.263
22,AGTCCGGA,0.476
23,GCGCGCTA,0.0544
24,ATCCTCCC,0.0358
25,GAGGGGTA,-2e-05

row,Sequence,PBM E-score
1,ACGATGGC,-0.144
2,CATCCCCC,-0.0212
3,CCCGGGCG,0.291
4,ACGCCGTC,0.276
5,AAAGATTG,-0.146
6,ACCGCCGG,0.403
7,ATTCCGGG,0.443
8,CGGAAATC,0.41
9,TCCCGGCA,0.333
10,CGTCCGTC,0.208
11,AAGCCTCC,0.0849
12,CTCAAGTC,-0.225
13,CGGGTGAG,0.167
14,GACTCCAC,-0.0152
15,CGCCGGTC,0.388
16,AGCCGCAC,-0.0107
17,AGGAGCGC,-0.0703
18,CTAGCAGA,-0.195
19,GTACAACA,0.014
20,CTGGTTGC,0.123
21,ACCCGGAA,0.394
22,ACAGGCAA,-0.209
23,ATAGTCAG,-0.158
24,ATCCGATC,0.37
25,CACTGGCC,-0.0953

row,Sequence,PBM E-score
1,CCTAAGAA,-0.261
2,ATTCTCCC,0.0768
3,AATTCCCG,0.345
4,ATACTGCC,0.013
5,ATCGCCAC,-0.0201
6,GGTCCGTA,0.304
7,GGGTAACC,-0.0903
8,AGACTAAT,-0.0793
9,AGGTCCCA,-0.224
10,CCCACTGA,-0.155
11,TGGGCCCA,0.026
12,GCGGAGCC,0.394
13,ACCGACAA,0.199
14,GCGATATA,0.00114
15,ACAAAGCG,-0.0993
16,AAAGCCTA,-0.184
17,AGGAGTGC,-0.139
18,GGCTCCGA,0.393
19,AACCCCGT,0.381
20,GAAGCGGC,0.125
21,AATCGGGC,0.0936
22,AGGAGTCA,-0.121
23,AAGCATAT,-0.014
24,CGATTCCC,0.226
25,GCTACAAA,-0.0551

row,Sequence,PBM E-score
1,ATGCCGGC,0.372
2,AATGAACA,-0.117
3,TACGGAAA,0.3
4,CTTTGCCC,-0.139
5,CTTCGGTA,0.0846
6,CACCCCGG,0.314
7,AGACTCCT,-0.224
8,AAACACCG,0.39
9,CAGTGTTC,-0.0124
10,GGGCAACA,0.0452
11,CACCTCCA,0.0316
12,ACTCGGAT,0.251
13,GTACTGCA,-0.0765
14,CCCGGACG,0.273
15,AATTTGAG,-0.15
16,ACGGCGGA,0.37
17,AGGTCAAA,-0.237
18,ATCCCCGA,0.379
19,AATTCCGG,0.48
20,GCGGACAC,0.216
21,AGTGCGGA,0.394
22,ATAGATGG,-0.132
